Numbered stars: 1 amine (or outer) side, 2 acyl side, 3 side chain; on linkers, the order of the positions; unused ones are H or OH. Bridge positions count the residues as written; N and C are the ends. Square brackets hold non-standard residues; d marks the D form. Peptide text beside a SMILES is read from it. I, II: the chains in the order shown. Hexamethylenediamine = C(CCCN[*:2])CCN[*:1]; Dip = N[C@H](C(=O)O)C(c1ccccc1)c1ccccc1; Chg = N[C@H](C(=O)O)C1CCCCC1; NMeA = CN[C@@H](C)C(=O)O

This test has as its target Bromodomain-containing protein 4 (Homo sapiens) (UniProt O60885). The following applies: Compound concentration 20.0 uM, Protein concentration 2.0 uM, Result type QC Liability.
In the case of `CC(=O)N1CCC(c2ccc(C(=O)NC3=NCCN3)cc2C(F)(F)F)CC1`, the ΔTm is -0.26 °C. For `Cc1ncsc1-c1ccc(CNC(=O)[C@@H]2C[C@H](O)CN2C(=O)[C@@H](NC(=O)C2(F)CC2)C(C)(C)C)c(OCCOc2ccc(CN3CCN(c4cc(-c5ccccc5O)nnc4N)CC3)cc2)c1` (relative stereo), the ΔTm was determined as 14.5 °C.

`COCc1c(-c2cc3cc(C)cc(OC)c3s2)c2c(N)ncnn2c1CN[C@@H]1CCNC1=O`: the ΔTm turned out to be 1.53 °C.

As to `CCN1C(=O)c2cc(C)ccc2N(C)c2ncccc21`, the ΔTm is -1.19 °C. `Nc1c(CC(=O)O)cccc1C(=O)c1ccc(Br)cc1`: the ΔTm is -0.6 °C. The result for `CN[C@@H](C)C(=O)N[C@H](C(=O)N1CCC[C@H]1C(=O)N[C@H](C(=O)NCCCCCCNC(=O)[C@@H](NC(=O)[C@@H]1CCCN1C(=O)[C@@H](NC(=O)[C@H](C)NC)C1CCCCC1)C(c1ccccc1)c1ccccc1)C(c1ccccc1)c1ccccc1)C1CCCCC1` (I: H-[NMeA][Chg]P[Dip] / II: H-[NMeA][Chg]P[Dip]; linker I:C-II:C via Hexamethylenediamine) reads -4.77 °C; that for `CNC(=O)c1ccc(C)c(-n2c(C)cc(OCc3ccc(F)cc3F)c(Br)c2=O)c1`, -1.55 °C; that for `CN1CCCN(C(=O)c2cccc(-c3ccc(/C=C4/C(=O)Nc5ccc(Cl)cc54)o3)c2)CC1`, -4.14 °C. The result for `CC(C(=O)Nc1cc(C#N)ccc1CCCC(=O)O)c1ccc(F)c2ccccc12` (stereo not given) reads -0.24 °C; that for `CNC(=O)COc1cc2cc(Nc3nc(N4C[C@H](C)C[C@H](C)C4)ncc3Cl)ccc2n(C)c1=O`, -0.33 °C.

A word on the ΔTm: it is the change in melting temperature against a reference sample.

Values taken from ChEMBL document CHEMBL5308504, “Tm Shift (DSF) assay results for EUbOPEN Chemogenomics Library” (2023).
